# Results as given in paper PMC12820563, “FoxP3 forms a head-to-head dimer in vivo and stabilizes its multimerization on adjacent microsatellites”.
# The full ranking holds about 16,000 sequences; the median of “rpm ratio (pull-down/input)” is about 0.5, and the highest 2% start at about 5.5. This is one part of a sample in which the highest values are shown more often than they occur.
# Biological target: T1, MBP-FoxP3dN (Mus musculus, UniProt Q99JB6 188-423)
# T1 sequence: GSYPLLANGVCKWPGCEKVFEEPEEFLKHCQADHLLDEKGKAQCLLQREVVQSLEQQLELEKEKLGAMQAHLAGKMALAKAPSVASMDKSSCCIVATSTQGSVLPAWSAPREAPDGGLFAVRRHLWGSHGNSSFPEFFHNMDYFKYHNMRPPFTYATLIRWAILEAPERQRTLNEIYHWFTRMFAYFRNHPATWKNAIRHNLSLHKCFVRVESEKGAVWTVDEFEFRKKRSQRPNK
# Assay: PD-seq (MBP pull-down with sequencing); 20 mM Tris-HCl pH 7.5, 100 mM NaCl, 1.5 mM MgCl2, 0.4 uM protein, 0.1 uM dsDNA library, 30 min, room temperature, amylose pull-down; high values mean tight binding
# Settings: protein: recombinant; tags: His6-MBP; chain copies: 2; dsDNA, one strand shown
# In short: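 The N-terminus-lacking fragment of mouse FoxP3 or FoxP1 carried a His6-MBP tag and was expressed in E. coli. At 0.4 µM it was incubated with 0.1 µM Klenow-filled degenerate double-stranded DNA library for 30 min at room temperature in Tris pH 7.5 buffer with NaCl and MgCl2, and complexes were caught on amylose resin, washed three times, released with proteinase K, PCR-barcoded and Illumina-sequenced. Binding is reads-per-million enrichment of pull-down over input with replicates pooled.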
row,Sequence,binding signal
1,GATGATTGTTCTCCCAGCTGATGAATTCTTGCATTCGAGTAAACAAATTTTCCTAATCTTTCTGTTCAAGCGCCATCTAC,6.02 RPM ratio (pull-down/input)
2,GATGATTGTTCTCCCAGCTGATGAATTTTTATTCTCGAGTAAACAAATTTTCCTAATCTTTCTGTTCAAGCGCCATCTAC,0.391 RPM ratio (pull-down/input)
3,GATGATTGTTCTCCCAGCTGATGAATTTTGCGCCTCGAGTAAACAAATTTTCCTAATCTTTCTGTTCAAGCGCCATCTAC,2.67 RPM ratio (pull-down/input)
4,GATGATTGTTCTCCCAGCTGATGAATTGCTCTTGTCGAGTAAACAAATTTTCCTAATCTTTCTGTTCAAGCGCCATCTAC,0.594 RPM ratio (pull-down/input)
5,GATGATTGTTCTCCCAGCTGATGAATTCTTCTCATCGAGTAAACAAATTTTCCTAATCTTTCTGTTCAAGCGCCATCTAC,0.242 RPM ratio (pull-down/input)
6,GATGATTGTTCTCCCAGCTGATGAATTTTGTTACTCGAGTAAACAAATTTTCCTAATCTTTCTGTTCAAGCGCCATCTAC,3.84 RPM ratio (pull-down/input)
7,GATGATTGTTCTCCCAGCTGATGAATTTTTGTGGTCGAGTAAACAAATTTTCCTAATCTTTCTGTTCAAGCGCCATCTAC,0.472 RPM ratio (pull-down/input)
8,GATGATTGTTCTCCCAGCTGATGAATTCGCATCTTCGAGTAAACAAATTTTCCTAATCTTTCTGTTCAAGCGCCATCTAC,5.81 RPM ratio (pull-down/input)
9,GATGATTGTTCTCCCAGCTGATGAATTGCGCCATTCGAGTAAACAAATTTTCCTAATCTTTCTGTTCAAGCGCCATCTAC,6.51 RPM ratio (pull-down/input)
10,GATGATTGTTCTCCCAGCTGATGAATTGGGCATCTCGAGTAAACAAATTTTCCTAATCTTTCTGTTCAAGCGCCATCTAC,6.41 RPM ratio (pull-down/input)
11,GATGATTGTTCTCCCAGCTGATGAATTTAGTATATCGAGTAAACAAATTTTCCTAATCTTTCTGTTCAAGCGCCATCTAC,2.93 RPM ratio (pull-down/input)
12,GATGATTGTTCTCCCAGCTGATGAATTGCTACCGTCGAGTAAACAAATTTTCCTAATCTTTCTGTTCAAGCGCCATCTAC,0.615 RPM ratio (pull-down/input)
13,GATGATTGTTCTCCCAGCTGATGAATTTTTTGCCTCGAGTAAACAAATTTTCCTAATCTTTCTGTTCAAGCGCCATCTAC,0.432 RPM ratio (pull-down/input)
14,GATGATTGTTCTCCCAGCTGATGAATTGCCCAAATCGAGTAAACAAATTTTCCTAATCTTTCTGTTCAAGCGCCATCTAC,0.385 RPM ratio (pull-down/input)
15,GATGATTGTTCTCCCAGCTGATGAATTCATTTGTTCGAGTAAACAAATTTTCCTAATCTTTCTGTTCAAGCGCCATCTAC,3.73 RPM ratio (pull-down/input)
16,GATGATTGTTCTCCCAGCTGATGAATTTAGATTATCGAGTAAACAAATTTTCCTAATCTTTCTGTTCAAGCGCCATCTAC,1.31 RPM ratio (pull-down/input)

row,Sequence,binding signal
1,GATGATTGTTCTCCCAGCTGATGAATTTGGCATTTCGAGTAAACAAATTTTCCTAATCTTTCTGTTCAAGCGCCATCTAC,6.16 RPM ratio (pull-down/input)
2,GATGATTGTTCTCCCAGCTGATGAATTTAGTGGGTCGAGTAAACAAATTTTCCTAATCTTTCTGTTCAAGCGCCATCTAC,1.06 RPM ratio (pull-down/input)
3,GATGATTGTTCTCCCAGCTGATGAATTCCGCCTCTCGAGTAAACAAATTTTCCTAATCTTTCTGTTCAAGCGCCATCTAC,6.3 RPM ratio (pull-down/input)
4,GATGATTGTTCTCCCAGCTGATGAATTTTTGTTATCGAGTAAACAAATTTTCCTAATCTTTCTGTTCAAGCGCCATCTAC,2.29 RPM ratio (pull-down/input)
5,GATGATTGTTCTCCCAGCTGATGAATTTATCGAGTCGAGTAAACAAATTTTCCTAATCTTTCTGTTCAAGCGCCATCTAC,0.379 RPM ratio (pull-down/input)
6,GATGATTGTTCTCCCAGCTGATGAATTGATGTGTTCGAGTAAACAAATTTTCCTAATCTTTCTGTTCAAGCGCCATCTAC,1.66 RPM ratio (pull-down/input)
7,GATGATTGTTCTCCCAGCTGATGAATTTGTGCTCTCGAGTAAACAAATTTTCCTAATCTTTCTGTTCAAGCGCCATCTAC,2.89 RPM ratio (pull-down/input)
8,GATGATTGTTCTCCCAGCTGATGAATTTGCTGTATCGAGTAAACAAATTTTCCTAATCTTTCTGTTCAAGCGCCATCTAC,4.72 RPM ratio (pull-down/input)
9,GATGATTGTTCTCCCAGCTGATGAATTTGTTGGGTCGAGTAAACAAATTTTCCTAATCTTTCTGTTCAAGCGCCATCTAC,7.61 RPM ratio (pull-down/input)
10,GATGATTGTTCTCCCAGCTGATGAATTTCGCCACTCGAGTAAACAAATTTTCCTAATCTTTCTGTTCAAGCGCCATCTAC,5.74 RPM ratio (pull-down/input)
11,GATGATTGTTCTCCCAGCTGATGAATTGACTCCCTCGAGTAAACAAATTTTCCTAATCTTTCTGTTCAAGCGCCATCTAC,0.386 RPM ratio (pull-down/input)
12,GATGATTGTTCTCCCAGCTGATGAATTGCAGAGTTCGAGTAAACAAATTTTCCTAATCTTTCTGTTCAAGCGCCATCTAC,0.781 RPM ratio (pull-down/input)
13,GATGATTGTTCTCCCAGCTGATGAATTCCGCCACTCGAGTAAACAAATTTTCCTAATCTTTCTGTTCAAGCGCCATCTAC,6.15 RPM ratio (pull-down/input)
14,GATGATTGTTCTCCCAGCTGATGAATTAGGTTGGTCGAGTAAACAAATTTTCCTAATCTTTCTGTTCAAGCGCCATCTAC,1.62 RPM ratio (pull-down/input)
15,GATGATTGTTCTCCCAGCTGATGAATTCCCACGTTCGAGTAAACAAATTTTCCTAATCTTTCTGTTCAAGCGCCATCTAC,0.282 RPM ratio (pull-down/input)
16,GATGATTGTTCTCCCAGCTGATGAATTTGCATTGTCGAGTAAACAAATTTTCCTAATCTTTCTGTTCAAGCGCCATCTAC,5.29 RPM ratio (pull-down/input)
